# Screening results deposited in PubChem by several laboratories.
# Rows were chosen to be rich in hits. Some 2.4% of all compounds tested hit in one or more screens of this group.
# HTR2A ag: mouse Htr2a agonists via beta-arrestin recruitment, primary screen, cell-based, luminescence; CHO-K1 mHTR2A beta-arrestin complementation; percent of 30 µM serotonin response; activation, % at 7.6 µM; 360,000 tested, 0.66% active;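 active means activation above a run cutoff, the mean activation of all tested compounds plus 3 SD, cut at about 14% in these data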;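 further: 0% = plate median of compound wells and 100% = 30 µM serotonin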
# Target sequence (P35363 whole entry, looked up): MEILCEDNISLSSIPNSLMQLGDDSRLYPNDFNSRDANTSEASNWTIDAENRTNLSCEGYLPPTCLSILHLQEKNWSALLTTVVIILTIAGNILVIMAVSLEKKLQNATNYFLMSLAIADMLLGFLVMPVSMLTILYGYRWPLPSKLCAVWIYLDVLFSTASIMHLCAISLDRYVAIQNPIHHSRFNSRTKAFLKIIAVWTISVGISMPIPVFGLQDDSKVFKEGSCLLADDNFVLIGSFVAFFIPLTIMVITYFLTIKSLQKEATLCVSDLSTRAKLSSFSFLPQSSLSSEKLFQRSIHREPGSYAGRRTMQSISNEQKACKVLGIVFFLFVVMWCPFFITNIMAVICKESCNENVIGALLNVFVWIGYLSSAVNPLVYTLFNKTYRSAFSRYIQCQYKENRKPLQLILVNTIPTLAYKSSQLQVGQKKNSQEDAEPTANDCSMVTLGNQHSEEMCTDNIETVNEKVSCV
# TLR9-MyD88 block: inhibitors of TLR9-MyD88 association in cells, primary screen, cell-based, CHO, BLA complementation, fluorescence. 340,000 tested, 0.21% active. Toll-like receptor 9 (Homo sapiens) + Myeloid differentiation primary response protein …. CCF4 FRET ratio. inhibition, % at 4.98 µM;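 active means inhibition above the mean over all tested compounds plus 3 SD, cut at about 21% in these data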;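 further: 0% = DMSO only wells and 100% = clavulanate BLA inhibitor control wells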
# TMEM16A inh: TMEM16A chloride channel inhibitors, primary screen, cell-based, HTS; HEK293 TMEM16A/YFP iodide influx fluorescence, ionomycin; normalized B-score (activity score, 25-100; higher = stronger inhibition) at 10 µM; Anoctamin-1 (Mus musculus), Q8BHY3; 310,000 tested, 1.2% active;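 active means ratio plate-corrected score three or more library SD toward inhibition, starting fluorescence score within five deviations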;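 further: score derived from kinetic fluorescence span divided by baseline fluorescence per well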
# TMEM16A act: TMEM16A chloride channel activators or potentiators, primary screen, cell-based, HTS; Anoctamin-1 (Mus musculus), Q8BHY3; B-score at 10 µM; AID 623877, 2012; 340,000 tested, 0.3% active; HEK293 TMEM16A/YFP-H148Q/I152L, iodide quench fluorescence; stronger effect = lower value;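 active means fluorescence-ratio B-score plate-corrected deviation score at least 3 library SD below zero, with starting fluorescence score within 5 deviations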;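 further: channel opened by trigger with iodide after compound preincubation; score built on the fluorescence ratio of max minus min over baseline; more negative score means more quench and so TMEM16A activation or potentiation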
# TLR4-MyD88 BLA: inhibitors of TLR4-MyD88 association in cells, primary screen, cell-based, HeLa CL3-4, BLA complementation, FRET ratio. Toll-like receptor 4 (Homo sapiens) + Myeloid differentiation primary response protein …. HeLa CL3-4 TLR4/MyD88 BLA complementation. inhibition, % at 8.4 µM. 200,000 tested, 0.18% active. AID 861, 2007; in the data active means inhibition above about 25%;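 further: 0% = vehicle and 100% = reference inhibitor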
# NOD2-RIPK2 inh: NOD2-RIPK2 binding disruptors in cells, primary screen, fluorescence, CHO cells, BLA complementation. CCF4 ratio. inhibition, % at 4.98 µM. 360,000 tested, 0.38% active; in the data active means inhibition above about 21%;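 further: 0% = vehicle only and 100% = reference blocker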
# Numbers without * were called inactive; i = inactive; · = no result shown.
SMILES,HTR2A ag,TLR9-MyD88 block,TMEM16A inh,TMEM16A act,TLR4-MyD88 BLA,NOD2-RIPK2 inh
CC1(C)SC(=S)N(/N=C/c2ccc(O)cc2)C1N(O)C(=O)Nc1ccc([N+](=O)[O-])cc1 (configuration not stated),-2,9,100*,i,-2,3
CCCCC(=O)N1CCN(c2nc3ccc(Cl)cc3s2)CC1,-5,-4,25*,i,·,-5
COc1ccc(/C(C)=N/NC(=O)CNC(=O)c2cccnc2)cc1,1,-5,i,i,·,-6
O=C(OCCN=C1NS(=O)(=O)c2ccccc21)C1CC(=O)N(c2ccc(Cl)cc2)C1 (configuration not stated),1,-6,i,i,-2,5
COc1ccccc1C(O)P(=O)(OC(C)C)c1ccc(N(C)C)cc1 (configuration not stated),3,-8,i,i,7,0
Cc1ccc(S(=O)(=O)N2CCC(=O)N(C(COCc3ccc(Cl)cc3Cl)Cc3ccccc3)CC2)cc1 (configuration not stated),5,-5,i,-29*,-5,2
CCc1ccc(/C=C2\SC(=S)N(CCC(=O)N3CCN(C)CC3)C2=O)cc1,-3,7,i,i,-1,4
CN(C)c1nc(N(C)C)nc(N(C#N)Cc2ccc(Cl)cc2)n1,-4,-10,i,i,·,-2
FC(F)Sc1ccc(NC(=S)NCC2CCCCC2)cc1,-3,-2,100*,i,8,-2
Cc1ccc(/C=C(\NC(=O)c2ccccc2)C(=O)NC(Cc2ccccc2)C(=O)O)cc1 (configuration not stated),4,-4,i,i,-6,5
Cc1ccc(C)c(S(=O)(=O)/N=C2\C=C(NS(=O)(=O)c3ccccc3)C(=O)c3ccccc32)c1,-6,-9,100*,i,·,0
COc1ccc(-c2cc(C(F)(F)F)c(C#N)c(SCC(=O)Nc3ccc(C)cc3)n2)cc1,-5,7,i,i,-7,0
O=C1CCCN1c1ccc(S(=O)(=O)NCCOc2ccccc2)cc1,0,-3,i,i,-1,-17
Cc1c(CCC(=O)O)c(=O)oc2cc3oc4c(c3cc12)CCCC4,-3,-6,i,i,·,-1
CC1(C)CC[C@]2(C(=O)O)CC[C@]3(C)C(=CC[C@@H]4[C@@]5(C)CC[C@H](O[C@@H]6O[C@H](C(=O)O)[C@@H](O)[C@H](O[C@@H]7OC[C@H](O)[C@H](O)[C@H]7O)[C@H]6O)C(C)(C)[C@@H]5CC[C@]43C)[C@@H]2C1,13,15,·,-17*,·,18
CCOc1ccc(-n2c(SCC(=O)Nc3ccc(CC)cc3)nc3n[nH]c(C)c3c2=N)cc1,-1,7,i,-6.4*,-5,-5
CC(C)(C)NC(=O)CSc1nnc(-c2ccccn2)n1Cc1ccccc1,4,1,i,i,·,-4
CCOc1ccc(OCC(=O)OCc2cc(=O)n3cc(Br)ccc3n2)cc1,-4,6,·,-10*,·,-2
CCOc1ccc(C(=O)CCc2nc3ccccc3s2)cc1,21*,-1,i,i,-12,1
O=C(Nc1ccc(S(=O)(=O)Nc2nccs2)cc1)c1cccc(N2C(=O)c3ccccc3C2=O)c1,-2,-7,i,i,18,8
C[C@H]1[C@H](C)CC[C@]2(C(=O)O)CC[C@]3(C)C(=CC[C@@H]4[C@@]5(C)C[C@@H](O)[C@H](O)C(C)(C)[C@@H]5CC[C@]43C)[C@H]12,-4,-10,i,-9.7*,-2,7
COCC(=O)Nc1ccc([N+](=O)[O-])cc1OC,-2,-7,i,i,-2,-1
O=C(CN1c2cccc3cccc(c23)S1(=O)=O)Nc1ccc(F)c(F)c1F,-5,-12,·,-5.1*,·,4
O=C(NC(Nc1nc2ccc([N+](=O)[O-])cc2s1)(C(F)(F)F)C(F)(F)F)c1cccnc1,2,-5,100*,i,-9,5
O=C(c1ccc(COc2ccccc2Cl)o1)N1CCN(Cc2ccc3c(c2)OCO3)CC1,-8,-2,i,i,-9,-5
SMILES,HTR2A ag,TLR9-MyD88 block,TMEM16A inh,TMEM16A act,TLR4-MyD88 BLA,NOD2-RIPK2 inh
Cc1cccc(-c2cc(C(=O)N3CCCc4ccccc43)c3ccccc3n2)c1,-3,4,i,i,2,-1
O=[N+]([O-])c1ccc2c(c1)Cc1cc(F)ccc1-2,3,-5,·,i,·,-17
COC(=O)c1cc(S(=O)(=O)NCCc2ccc(C)cc2)c[nH]1,-9,-6,25*,i,·,-3
CCOc1ccccc1Nc1cc2n(c(=O)n1)CCc1cc(OC)c(OC)cc1-2,-6,-9,i,i,·,-11
C=C(C)COc1ccc(-c2[nH]ncc2Oc2ccccc2OCC)c(O)c1,4,-6,100*,i,-4,3
O=C(Nc1cccc2ccccc12)c1cn(-c2ccccc2)nc1-c1cccs1,17*,-2,i,i,6,-1
CSc1ccc(CN2CCC(CO)(Cc3ccc(Cl)cc3)CC2)cc1,8,7,i,i,18,-3
Cc1sc(NC(=O)c2ccccc2)c(C(=O)c2ccccc2)c1C,-6,-8,i,i,5,-5
O=S(CC(O)COCc1ccc(Cl)cc1)c1ccccn1 (configuration not stated),-1,-3,i,-8.1*,-10,-7
Cc1cccc(CS(=O)(=O)c2nnc([C@H](Cc3ccccc3)NC(=O)OC(C)(C)C)o2)c1,-2,11,i,i,5,65*
Cc1ccc(C(=O)O)cc1-c1ccc(/C=C2\SC(=O)N(CC(=O)Nc3ccccc3)C2=O)o1,0,0,i,i,-5,-4
O=C(NC1CC1(c1ccccc1)c1ccccc1)c1ccccc1 (configuration not stated),-1,-10,·,-9.3*,·,4
OCC1(CCc2ccccc2)CCN(Cc2cnc(N3CCCC3)s2)CC1,-8,-3,i,i,1,-8
COc1ccc(/C=N/NC(=O)CSc2nnc(CCCc3ccc(OC)c(C)c3)o2)cc1,1,-8,100*,i,-7,-1
CCOC(=O)c1c(NC(=O)CSc2nnc(-c3c[nH]c4ccccc34)n2C)sc2c1CCCC2,-2,7,i,-21*,5,-3
